# Measurements as given in PubChem BioAssay (Tox21).
# Where “and” joins values, the source holds several entries; their conditions need not be identical. Equal values may be shown once. Inconclusive results are not listed. Where a call stands in place of a potency, no number is given. Calls of active or inactive are those of the source. Unless noted, the call rests on the fitted dose curve; in most records, active means well fitted curve in the direction sought with a large enough effect in the repeat runs; inconclusive means weak or mixed curves; inactive means no such curve, though single readings can be large; an effect the other way counts as inactive or inconclusive.
# Assays:
# [1] = qHTS assay for small molecules that induce genotoxicity in human embryonic kidney cells expressing luciferase-tagged ATAD5 (AID 651632); further: nearly all actives have a fitted effect of over 15% in size
# How it was run: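 Quantitative HTS in HEK293T expressing luciferase-tagged ATAD5, whose levels rise upon DNA damage. Exposure ran 16 hr at 37C and 5% CO2, with luminescence read 30 min after Amplite addition at room temperature.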
# [2] = qHTS assay for small molecules that induce genotoxicity in human embryonic kidney cells expressing luciferase-tagged ATAD5 - cell viability (AID 651634; calls by dose curve; further: nearly all actives have a fitted effect of over 25% in size)
# How it was run: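 After 15.5 hr incubation with compound at 37C, 5% CO2, HEK293T ATAD5-luciferase cells received CellTiter-Fluor reagent; fluorescence intensity was quantified following 30 min at 37C.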
# [3] = qHTS assay for small molecule disruptors of the mitochondrial membrane potential - cell viability (AID 720634; calls by dose curve;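 further: human HepG2 liver cancer cells; series mostly up to about 83 µM; nearly all actives have a fitted effect of over 20% in size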)
# How it was run: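 ATP-based luminescent viability readout (CellTiter-Glo, 30 min, room temperature) in HepG2 cells multiplexed with the m-MPI membrane potential dye; compound exposure lasted 1 hr at 37 C.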
# [4] = qHTS assay to test for compound auto fluorescence at 590 nm (red) in HepG2 cells (AID 720674)
# How it was run: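 Compound auto-fluorescence is scored relative to Rose Bengal sodium, measured at 540/590 nm in live HepG2 cultures after 1 hr compound contact (37 C, 5% CO2).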
# [5] = qHTS assay to test for compound auto fluorescence at 535 nm (green) in HepG2 cells (AID 720675)
# [6] = qHTS assay to test for compound auto fluorescence at 460 nm (blue) in HEK293 cells (AID 720678)
# How it was run: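 Cells were seeded and left to adhere for 4-5 hr at 37C. Compounds were then pin-transferred. After an overnight incubation at 37C under 5% CO2, intrinsic fluorescence at 405/460 nm was measured and referenced to triamterene.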
# [7] = qHTS assay to test for compound auto fluorescence at 535 nm (green) in HEK293 cells (AID 720680)
# [8] = qHTS assay to test for compound auto fluorescence at 460 nm (blue) in HEK293 cell free culture (AID 720681)
# How it was run: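 Test compounds were pinned into cell-free culture medium (DMEM with 10% FBS) and fluorescence was read directly at Ex/Em 405/460 nm. Signals were expressed as fluorescence equivalents of triamterene, with DMSO vehicle as control.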
# [9] = qHTS assay to test for compound auto fluorescence at 590 nm (red) in HEK293 cell free culture (AID 720683)
# How it was run: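 Tox21 10K library compounds were pinned into cell-free DMEM with 10% FBS and fluorescence was read at excitation 540 nm. Activity is expressed as Rose Bengal sodium equivalency.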
# [10] = qHTS assay to test for compound auto fluorescence at 590 nm (red) in HepG2 cell free culture (AID 720684)
# How it was run: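 Ex 540 / Em 590 nm read of compound in cell-free MEM (10% FBS). Rose Bengal sodium reference.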
# [11] = qHTS assay to test for compound auto fluorescence at 460 nm (blue) in HepG2 cell free culture (AID 720685)
# How it was run: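 Cell-free plates of MEM plus 10% FBS received 23 nL compound or DMSO vehicle; blue-channel (405/460 nm) intensity scored against triamterene as reference fluorophore.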
# [12] = qHTS assay to test for compound auto fluorescence at 460 nm (blue) in HepG2 cells (AID 720687)
# How it was run: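 Cells (2,000/well in MEM with 10% FBS) attached overnight at 37 C, then were exposed to compound or DMSO for 1 hr at 37 C, 5% CO2. Fluorescence read at Ex/Em 405/460 nm, expressed as triamterene-equivalent signal.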
# [13] = target: Glucocorticoid receptor (Homo sapiens) (UniProt P04150); experiment: qHTS assay to identify small molecule agonists of the glucocorticoid receptor (GR) signaling pathway (AID 720691; active means well fitted activation curve with a large enough effect in the signal ratio in the repeat runs, not every such curve was filed as active; the % refers to the signal ratio)
# Chain of Glucocorticoid receptor (Homo sapiens) (P04150 whole entry, looked up): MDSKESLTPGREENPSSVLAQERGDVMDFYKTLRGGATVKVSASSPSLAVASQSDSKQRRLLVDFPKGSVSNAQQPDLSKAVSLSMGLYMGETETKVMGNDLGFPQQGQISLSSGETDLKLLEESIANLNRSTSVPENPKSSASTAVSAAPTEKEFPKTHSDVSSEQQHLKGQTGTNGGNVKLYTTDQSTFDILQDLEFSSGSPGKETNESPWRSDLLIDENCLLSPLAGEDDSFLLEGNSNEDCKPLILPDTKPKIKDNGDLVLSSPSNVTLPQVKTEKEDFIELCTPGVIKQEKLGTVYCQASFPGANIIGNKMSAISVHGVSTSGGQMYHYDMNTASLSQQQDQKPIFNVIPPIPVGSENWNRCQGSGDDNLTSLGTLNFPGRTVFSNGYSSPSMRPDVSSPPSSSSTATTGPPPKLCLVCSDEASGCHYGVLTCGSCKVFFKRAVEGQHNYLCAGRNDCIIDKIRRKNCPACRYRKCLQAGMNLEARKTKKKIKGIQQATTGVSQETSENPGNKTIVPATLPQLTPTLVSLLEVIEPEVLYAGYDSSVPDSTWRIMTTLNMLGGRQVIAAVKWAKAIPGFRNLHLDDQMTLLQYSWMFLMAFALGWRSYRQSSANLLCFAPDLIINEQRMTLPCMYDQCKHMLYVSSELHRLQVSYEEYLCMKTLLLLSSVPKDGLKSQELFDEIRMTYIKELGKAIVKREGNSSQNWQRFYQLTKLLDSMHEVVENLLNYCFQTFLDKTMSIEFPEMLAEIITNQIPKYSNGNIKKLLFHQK
# How it was run: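 Cells: GR-bla HeLa, endogenous GR with stably integrated GRE-beta-lactamase reporter. Treatment 18 h, 37 C, compounds delivered in DMSO. Detection via LiveBLAzer B/G FRET substrate, 2 h RT, fluorescence intensity.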
# [14] = qHTS assay for small molecule agonists of the p53 signaling pathway - cell viability (AID 651633; calls by dose curve;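 further: p53RE-bla HCT reporter cells with a stable beta-lactamase p53 reporter; series mostly up to about 83 µM; nearly all actives have a fitted effect of over 30% in size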)
# How it was run: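 p53RE-bla cells, seeded at 4,000 per well and rested 5 h at 37 C/5% CO2, received compounds in DMSO for 16 h at 37 C. CellTiter-Glo was then added, and luminescence was read after 30 min at room temperature to gauge cytotoxicity.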
# [15] = qHTS assay to test for compound auto fluorescence at 590 nm (red) in HEK293 cells (AID 720679)
# How it was run: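 Each well held 2,000 HEK293 cells in medium containing 10% dialyzed FBS. Following 4-5 hr attachment at 37C, 23 nL test compound or DMSO was added; plates sat overnight, and red fluorescence (540/590nm) was recorded.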
# [16] = qHTS assay to test for compound auto fluorescence at 535 nm (green) in HEK293 cell free culture (AID 720682)
# How it was run: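 Each library compound, or DMSO control, is added by pintool to medium alone, comprising DMEM and 10% FBS. Emission at 535 nm following 485 nm excitation is quantified against fluorescein.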
# [17] = qHTS assay to test for compound auto fluorescence at 535 nm (green) in HepG2 cell free culture (AID 720686)
# [18] = target: Glucocorticoid receptor (Homo sapiens) (UniProt P04150); experiment: qHTS assay to identify small molecule antagonists of the glucocorticoid receptor (GR) signaling pathway (AID 720692; active means well fitted inhibition curve with a large enough effect in the signal ratio in the repeat runs, not every such curve was filed as active; the % refers to the signal ratio; further: potency means the concentration at half of the fitted maximal effect)
# How it was run: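 Quantitative HTS in antagonist format: HeLa cells expressing endogenous GR and a stably integrated GRE-bla reporter, stimulated with 5 nM dexamethasone (final) alongside test compounds for 18 h.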
# [19] = qHTS assay for small molecule disruptors of the mitochondrial membrane potential (AID 720635); further: potency means the concentration at half of the fitted maximal effect
# How it was run: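 HepG2 cells (2,000/well) attached overnight at 37C, then took compound for 1 hr at 37C, 5% CO2. Mito-MPS dye was added for 30 min; fluorescence was read at 490/535 nm (monomers) and 540/590 nm (aggregates).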
SMILES,Potency [1],Potency [2],Potency [3],outcome [4],outcome [5],outcome [6],outcome [7],outcome [8],outcome [9],outcome [10],outcome [11],outcome [12],Potency [13],outcome [14],outcome [15],outcome [16],outcome [17],Potency [18],Potency [19]
O=C1CCCN1C1CCCCC1,inactive,inactive,inactive,inactive,inactive,inactive,inactive,inactive,inactive,inactive,inactive,inactive,inactive,,,,,,
CCO/C([O-])=N/c1c[n+](N2CCOCC2)no1,inactive,inactive,inactive,inactive,,inactive,inactive,inactive,inactive,inactive,inactive,inactive,inactive,inactive,inactive,inactive,inactive,inactive,
CC/C=C\CC/C=C/CO,inactive,inactive,inactive,inactive,inactive,inactive,inactive,inactive,inactive,inactive,inactive,inactive,inactive,,,inactive,inactive,inactive,
CC(C)(C)c1ccc(O)c(O)c1,,inactive,inactive,inactive,inactive,inactive,inactive,inactive,inactive,inactive,inactive,inactive,inactive,inactive,inactive,inactive,inactive,50.9 µM (active),15.9 µM (active) and 13.7 µM (active)
CC(=O)N(CC(O)CO)c1c(I)c(C(=O)NCCO)c(I)c(C(=O)NCC(O)CO)c1I (stereo unspecified),inactive,inactive,inactive,inactive,inactive,inactive,inactive,inactive,inactive,inactive,inactive,inactive,,,,inactive,,,inactive
CC(C)(C)c1nnc(NS(=O)(=O)c2ccccc2)s1,inactive,inactive,inactive,inactive,inactive,inactive,inactive,inactive,inactive,inactive,inactive,inactive,inactive,inactive,inactive,inactive,inactive,inactive,
